The list is not random: actives were taken first. Their share in the collection is about 2.6%.
TGFb SMAD3 inh: blocks TGF-b signaling. HepG2 CAGA-GFP TGF-b/SMAD3 reporter, GFP fluorescence, 18 h; TGF-beta stimulated, 500 pg/mL final. Potency, µM (highest dose often 46.1 µM), inactives show at the top dose activity, negative = inhibition, usual class: inhibitors. 410,000 tested, 1.2% active; also: potency is read from the fitted curve at half-maximal effect; % is scaled to controls: 0 for no effect and ±100 for the full control effect; nearly all actives have a fitted effect of over 65% in size
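Cell-based qHTS in HEPG2 carrying a CAGA-GFP Smad reporter; compounds added before 500 pg/mL final TGF-beta, 18 h incubation at 37 degrees C, GFP fluorescence quantified per cell by imaging cytometry.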
uPA generation: cell surface uPA generation inhibition; AID 540303; Potency, µM (highest dose often 38.3 µM), for inactives: top-dose activity change, negative = inhibition, usual class: inhibitors; cell surface uPA generation assay, qHTS; 330,000 tested, 0.31% active; active = well fitted inhibition curve with a large enough effect; inconclusive = small, poorly fitted or top-dose-only effect; inactive = no such curve, though single readings can be large or run the other way; tested in mouse RAW 264.7 cells; also: potency is read from the fitted curve at half-maximal effect; % is scaled to controls: 0 for no effect and ±100 for the full control effect; nearly all actives have a fitted effect of over 55% in size
ATXN2 expr inh: ATXN2 expression inhibition | HEK-293 ATXN2-luciferase reporter, luminescence, 24 h | Potency, µM (highest dose often 57 µM), inactives show top-dose activity change, negative = inhibition, most hits filed as inhibitors | 360,000 tested, 0.72% active | AID 1745845; also: potency is read from the fitted curve at half-maximal effect; % is scaled to controls: 0 for no effect and ±100 for the full control effect; nearly all actives have a fitted effect of over 55% in size
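ATXN2-luciferase reporter cells (luciferase flanked by upstream and downstream ATXN2 gene portions) were treated 24 h at 37 °C with compounds at up to 57 uM. SteadyGlo luminescence gave expression; GF-AFC fluorescence gave viability.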
Giardia kill: Giardia lamblia killing. AID 540267. 340,000 tested, 0.15% active. activity change, % at 7.66 µM, hits read low. Giardia lamblia trophozoite viability; in the data active = activity change below about -80%; inconclusive = between about -30% and that limit;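 also: parasites exposed to compound for two days anaerobically before the ATP read; % is scaled to controls: 0 for no effect and ±100 for the full control effect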
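Media and compound were dispensed first, then trophozoites at 100 cells/well; plates sat 48 hrs at 37 deg C without oxygen before ATP luminescence reagent was added and read after 15-30 min at room temperature.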
HepG2 tox-1: kills HepG2 cells in TGF-b inhibitor counter-screen | AID 588856 | Potency, µM (highest dose often 46.1 µM), for the others: top-dose activity change, negative = cytotoxicity, hits mostly cytotoxic | HepG2 CAGA-GFP viability, ATP luminescence, 18 h | 410,000 tested, 0.76% active; also: potency is read from the fitted curve at half-maximal effect
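HepG2 CAGA-GFP cells (1000/well, DMEM with 1% FBS) received compound, then TGF-beta at 500 pg/mL final, and were incubated 18 hours at 37 degrees C. Viability was read by CellTiter-Glo luminescence. Media-only wells were set as complete cell-killing and DMSO as no toxicity.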
ATXN viability: cell viability loss in ATXN counter-screen; S2 cells (HEK-293 line with an ATXN2-luciferase reporter) viability, CellTiter-Fluor protease fluorescence, 24 h; Potency, µM (highest dose often 56.7 µM), actives largely listed as cytotoxic; 400,000 tested, 0.49% active; also: potency is read from the fitted curve at half-maximal effect; nearly all actives have a fitted effect of over 40% in size
TGFb CAGA inh: confirmation of TGF-b signaling inhibitors in HepG2 reporter cells; shares compounds with TGFb SMAD3 inh; Potency, µM (titrated, usually from 46.1 µM), for inactives: at the highest dose activity, negative = inhibition, most hits filed as inhibitors; 1,600 tested, 63% active; HepG2 CAGA-GFP TGF-b reporter, GFP fluorescence, 18 h; cells stimulated with TGF-beta, 500 pg/mL; also: potency is read from the fitted curve at half-maximal effect; % is scaled to controls: 0 for no effect and ±100 for the full control effect; nearly all actives have a fitted effect of over 65% in size
HepG2 tox-2: HepG2 cytotoxicity, TGF-b inhibitor counterscreen | shares compounds with TGFb SMAD3 inh | HepG2 CAGA-GFP viability, ATP luminescence, 18 h; cells stimulated with TGF-beta, 500 pg/mL | Potency, µM (series often up to 46.1 µM), inactives show top-dose activity, negative = cytotoxicity, most hits filed as inhibitors | 1,600 tested, 27% active | AID 720535; also: potency is read from the fitted curve at half-maximal effect; % is scaled to controls: 0 for no effect and ±100 for the full control effect; nearly all actives have a fitted effect of over 70% in size
CCL64 TGFb inh: orthogonal confirmation of TGF-b inhibitors in CCL64 cells | shares compounds with TGFb SMAD3 inh | CCL64 CAGA-GFP reporter, TGF-b stimulated, GFP fluorescence, 18 h | Potency, µM (highest dose often 46.1 µM), for the others: at the highest dose activity, negative = inhibition, most hits filed as inhibitors | 1,600 tested, 41% active | AID 720536; also: potency is read from the fitted curve at half-maximal effect; nearly all actives have a fitted effect of over 65% in size
COP TGFb inh: validation of TGF-b inhibitors in HepG2 COP promoter reporter. shares compounds with TGFb SMAD3 inh. HepG2 COP-GFP TGF-b reporter, GFP fluorescence, 18 h; cells stimulated by added recombinant TGF-beta. Potency, µM (doses to about 46.1 µM), for the others: at the top dose activity, negative = inhibition, usual class: inhibitors. 1,600 tested, 3% active. AID 720537; also: potency is read from the fitted curve at half-maximal effect; nearly all actives have a fitted effect of over 70% in size
* hit, by the source's call; i = inactive; ? = inconclusive; . = no result given. Unless noted, calls follow the shape of the dose curve; as a rule, active = well fitted curve in the direction sought with a large enough effect; inconclusive = small, poorly fitted or top-dose-only effect, or another doubt; inactive = no such curve, though single readings can be large; an effect the other way counts as inactive or inconclusive.

SMILES	TGFb SMAD3 inh	uPA generation	ATXN2 expr inh	Giardia kill	HepG2 tox-1	ATXN viability	TGFb CAGA inh	HepG2 tox-2	CCL64 TGFb inh	COP TGFb inh
Oc1c(C(c2ccccn2)N2CCCCC2)cc(Cl)c2cccnc12 (stereo not drawn)	7.9µM*	?	?	3	-41%	i	?	?	?	0%
C=C1C=C(C)n2ncc(C(=O)NCCCCCC)c2N1	-1%	.	.	.	-2%	.	.	.	.	.
CO[C@H]1[C@H](NC(=O)c2ccsc2)c2ccccc2C12CCN(Cc1c(O)ccc3ccccc13)CC2	.	.	.	.	.	i	.	.	.	.
COC(=O)[C@]1(Cc2ccccc2)N[C@H](CN(C)C(=O)Nc2ccc(C(F)(F)F)cc2)[C@@H]2C(=O)N(Cc3ccccc3)C(=O)[C@@H]21	10µM*	?	-25%	4	-29%	i	21µM*	-27%	8.2µM*	-4%
CC(=O)c1ccc([N+](C)(C)C)cc1	3%	.	.	.	4%	.	.	.	.	.
COc1ccc(OC)c(C(=O)N(Cc2cc3cccc(C)c3nc2N2CCC(O)CC2)C2CC2)c1	.	.	.	.	.	i	.	.	.	.
O=C(O[C@H]1[C@H](Cc2ccccc2)NS(=O)(=O)[C@H]2CC3C=C[C@]12O3)c1ccc(Br)cc1	-20%	.	.	.	40%	.	.	.	.	.
Cc1ccc(-c2ccc(CN3C(C(C)C)C(=O)N(Cc4cn(CCC5OCCO5)nn4)CCS3(=O)=O)cc2)c(C)c1 (stereo not drawn)	11µM*	.	?	.	-76%	?	23µM*	?	23µM*	-21%
NC1=NC[C@H](c2ccccc2)N1CCCCC1CCCCC1	?	-18%	-13%	5	-72%	?	.	.	.	.
CCCCCCC(=O)N(O)C1CC(=O)N(c2ccc(Br)cc2)C1=O (stereo not drawn)	?	.	-21%	-5	-21%	i	.	.	.	.
CC1=C(CO)C(=O)OC([C@@H](C)C2CC[C@H]3C4C[C@H]5O[C@]56[C@@H](O)C=CC(=O)[C@]6(C)C4CC[C@]23C)C1 (stereo partly drawn)	2.8µM*	?	3.2µM*	14	-106%	5.6µM*	0.58µM*	2.3µM*	1.2µM*	?
CCN(C[C@H]1N[C@@](Cc2ccccc2)(C(=O)OC)[C@H]2C(=O)N(Cc3ccccc3)C(=O)[C@@H]12)C(=O)Nc1ccc(Cl)cc1	13µM*	?	-16%	-4	-17%	?	7.3µM*	-28%	12µM*	25%
O=C(/C=C/c1ccccc1)NC(NC(=S)Nc1cccc(O)c1)C(Cl)(Cl)Cl (stereo not drawn)	?	-1%	-18%	-19	-46%	i	.	.	.	.
O=C(CNc1ccc(Cl)c(C(F)(F)F)c1)N1CCN(S(=O)(=O)c2ccccc2)CC1	13µM*	-5%	-6%	-10	-8%	i	12µM*	-3%	-25%	-10%
O=C(c1[nH]nc2c1CCc1ccccc1-2)N1CCN(Cc2ccc3c(c2)OCO3)CC1	11µM*	3%	-33%	-3	-20%	i	12µM*	?	?	52%
Cc1ccc(NC(=O)CSc2ccccc2NC(=O)c2cccc(Cl)c2)cc1Cl	-19%	-6%	2%	-7	-5%	i	.	.	.	.
CCn1c(C(=O)N2CCCC(C(=O)NCCc3ccc(C)cc3)C2)cc2sccc21 (stereo not drawn)	13µM*	-5%	?	-28	-26%	?	?	-21%	-25%	-7%
C(=C\c1ccccc1)/CN1CCN(C(c2cccs2)c2nnnn2Cc2ccccc2)CC1 (stereo not drawn)	11µM*	.	?	.	-9%	?	16µM*	?	?	59%
O=C1c2cccc(O)c2C(=O)c2c(O)cccc21	.	.	-9%	.	.	i	.	.	.	.
Cc1[nH]cnc1C[C@H]1CCc2c(C)c3ccccc3n2C1=O	.	.	.	.	.	i	.	.	.	.
CCN(CC)C(=O)c1nc[nH]c1C(=O)N1CCN(c2ccccc2)CC1	?	?	8%	?	4%	i	-5%	3%	8%	18%
NC(c1csc(NC(=O)Nc2cccc(Cl)c2)n1)c1ccccc1Cl (stereo not drawn)	10µM*	.	?	.	-89%	?	18µM*	?	?	73%
CCOC(=O)Nc1ccc2c(c1)N(C(=O)CCN(CC)CC)c1ccccc1CC2	?	-2%	.	28	-19%	i	.	.	.	.
COc1ccc(C(=O)Nc2ccc3oc(Cc4ccc(Cl)cc4)nc3c2)cc1OC	16µM*	10%	?	-21	-23%	?	?	-18%	13%	0%
CNc1nc(NCc2ccc(C)cc2C)c2sccc2n1	11µM*	.	?	.	-7%	?	16µM*	?	?	68%
Cc1cccc(N(CC(O)CON=C2c3ccccc3-c3ccccc32)S(C)(=O)=O)c1 (stereo not drawn)	?	-1%	?	0	-94%	i	.	.	.	.
COc1ccc(F)cc1S(=O)(=O)NCCc1csc(-c2ccc(Cl)cc2)n1	13µM*	.	?	.	-24%	?	.	.	.	.
O=[N+]([O-])c1ccc(O)c2cccnc12	-2%	2%	-5%	8	-2%	?	.	.	.	.

Compound activity (PubChem BioAssay)
